# Rows were chosen to be rich in hits. Some 0.51% of all compounds tested hit in one or more screens of this group.
# FMDV RLuc: antivirals against foot and mouth disease virus replicon; FMDV replicon cells, Renilla luciferase signal; Potency, µM (titrated, usually from 57.5 µM), for inactives: at the highest dose activity change, negative = inhibition, hits mostly inhibitors; actives 0.32% (n = 120,000); AID 1745857; note: nearly all actives have a fitted effect of over 55% in size
# FMDV antiviral: antivirals against foot and mouth disease virus; FMDV antiviral cell assay, firefly luciferase signal; Potency, µM (doses to about 57.5 µM), without a hit: at the top dose activity change, negative = inhibition, usual class: inhibitors; actives 0.23% (n = 120,000); AID 1745856; note: nearly all actives have a fitted effect of over 60% in size
# Starred values were filed as active, the others as inactive; ? = inconclusive. Calls come from the whole dose curve. % is set by controls: 0 for no effect and ±100 for the full control effect; potency is the fitted concentration of half-maximal effect.
SMILES,FMDV RLuc,FMDV antiviral
Cc1cc(C)cc(Nc2cc(C(=O)NCCCN(C)C3CCCCC3)c3ccccc3n2)c1,-5%,-15%
Cc1cc(N2CCOCC2)nc(Nc2ccc(NC(=O)c3ccccc3)cc2)n1,-18%,-21%
COc1ccc(C(=O)Nc2cnc3sc4c(n3c2=O)CCC(C(C)(C)C)C4)cc1 (stereo not drawn),5%,30%
Cc1cccc(NC(=O)c2ccc3c(c2)NC(=O)CS3)c1,-3%,134%
Cc1ccc(C)c(Nc2cc(C(=O)NCCCN(C)C3CCCCC3)c3ccccc3n2)c1,32µM*,-14%
O=C(CSc1nnnn1-c1ccc(C(=O)O)cc1)Nc1cccc2ccccc12,1%,4%
CCN(CC)c1cc(C)nc(Nc2ccc(NS(=O)(=O)c3ccc(OC)c(OC)c3)cc2)n1,-61%,?
Cc1cc(NC(=O)CN2CCN(c3nccs3)CC2)no1,-6%,9%
O=S(=O)(Nc1cccc2cccnc12)c1ccc(F)cc1,22µM*,?
CC1=C(C#N)C(c2cc(Br)ccc2OC(F)F)C(C#N)=C(C)N1,28µM*,?
O=C(c1cc(-c2csc(Nc3ccccc3C(F)(F)F)n2)c[nH]1)N1CCCC1,51%,88%
COc1cc(C2=NOC(C(=O)N(C)c3ccccc3)C2)cc(OC)c1OC (stereo not drawn),11%,20%
Cc1cc(C)cc(Nc2cc(C)nc3nncn23)c1,33%,36%
Cc1ccc(S(=O)(=O)N2CCN(C(=O)C3CC(=O)Nc4cc(F)ccc43)CC2)c(C)c1 (stereo not drawn),-12%,-16%
Cc1cc(C)n(-c2nc3ccccc3nc2Nc2ccccc2Cl)n1,-11%,-8%
Cc1cc(C)c2cc(C(=O)NCc3ccc4c(c3)OCO4)[nH]c2c1,144%,36%
CC(/C=C/N(C)C)=C\C=[N+](C)C,4µM*,8.9µM*
O=C(Nc1ccc(Br)cc1)c1cccc(S(=O)(=O)N2CCc3ccccc32)c1,4µM*,32µM*
CC(Cc1ccc(Br)cc1)NC(=O)C1CCCC1 (stereo not drawn),11%,15%
Cc1nc2cc(-c3cccc(F)c3)nn2c(C)c1CCC(=O)Nc1ccc(CN2CCCC2)cc1,-17%,?
CC(C)CCNc1nc(-c2ccc3[nH]c(=O)[nH]c3c2)cs1,24%,66%
O=S(=O)(Nc1nc2ccccc2nc1Nc1ccc(F)cc1)c1cccc(Cl)c1,?,6.3µM*
COc1ccc(C(C)=O)cc1COc1ccccc1C#N,34%,21%
COc1ccccc1-c1nc(-c2cc3cccc(OC)c3oc2=O)cs1,6%,22%
CCCCCn1c(=N)n(CC(O)COc2cccc(C)c2)c2ccccc21 (stereo not drawn),25µM*,?
SMILES,FMDV RLuc,FMDV antiviral
CCn1c2c(c(=O)n3ncc(C(=O)N4CCN(c5ccc(Cl)cc5)CC4)c13)CN(Cc1ccc(OC)cc1)CC2,22µM*,?
COc1ccc(NC(=O)Cn2c(=O)oc3cc(S(=O)(=O)N4CCC(C)CC4)ccc32)c(OC)c1,10µM*,?
COc1cc(C2CC(=O)c3c([nH]c(C(=O)OC4CCCC4)c3C)C2)cc(OC)c1OC (stereo not drawn),8.9µM*,?
CN(C)c1ccc(S(=O)(=O)N2CCCCC2)cc1NC(=O)C1CCN(c2ccc(C#N)cn2)CC1,-2%,-10%
Cc1cccc(COc2ccc(/C=C(\C#N)c3nc4ccccc4[nH]3)cc2)c1,?,0%
CC(C)(C)c1ccc(N=Cc2cccs2)cc1,4%,4%
CCCCOc1ccc(C(=O)Nc2ccc3c(c2)N(C(C)=O)CCC3)cc1,-12%,1.3µM*
CCOc1ccc2c(C)c(CC(=O)O)c(=O)oc2c1,-8%,4%
Nc1ccc(OCC2CC2)c(F)c1,12%,121%
CC(=O)NNC(=S)Nc1ccc(C(C)C)cc1,8%,0%
Cc1cccc(NC(=O)c2sc3nc4c(cc3c2N)CN(Cc2ccccc2)CC4)c1,-6%,97%
O=C1CN=C(c2ccccc2Cl)c2cc(Cl)ccc2N1Cc1cccc(Cl)c1,32µM*,25µM*
COc1ccc(N2CCN(C(=O)CCc3c(C)nc4cc(-c5ccc(Cl)cc5)nn4c3C)CC2)cc1,-5%,32µM*
Cc1cccc(C)c1-n1nnnc1SCn1nnc2ccccc2c1=O,18µM*,20µM*
CSc1ccccc1C(=O)Nc1ccc(F)c(F)c1,3%,21%
O=c1c2cnc(N3CCc4ccccc4C3)nc2ccn1-c1cc(Cl)cc(Cl)c1,2%,65%
COc1ccc(NC(=O)COc2c(C)cccc2C)c2cccnc12,0%,30%
COc1ccc(-c2noc(N3CCN(c4ccc(Cl)cc4)CC3)n2)cc1OC,-5%,-13%
CCCCCNC(=O)C12CC3CC(CC(NC(C)=O)(C3)C1)C2,1%,9%
CN1CCCN(C(=O)c2cc3cc(Cl)ccc3oc2=O)CC1,-2%,6%
NC(N)=N/N=C1\CCCCC1c1nccc2ccccc12 (stereo not drawn),8%,24%
Cc1ccccc1CNC(=O)CN1C(=O)CCCc2ccccc21,32µM*,114%
CC1(C)CC(=O)C2=C(C1)Nc1[nH]n(-c3ccccc3)c(=O)c1C2c1ccc(F)cc1 (stereo not drawn),156%,43%
CCc1cccc(OCC(O)Cn2cnc3c2c(=O)n(C)c(=O)n3C)c1 (stereo not drawn),-28%,-28%
CCc1c(C)sc(NC(=O)C(C)(C)C)c1C#N,30%,9%
CCN(CC)C(=S)Sc1ccc([N+](=O)[O-])cc1,-5%,2µM*
O=C(/C=C/Nc1ccc(OC(F)(F)F)cc1)c1ccc(Br)cc1,9%,0%
CC1OC(OC2C(O)CC(OC3C(O)CC(OC4CCC5(C)C(CC[C@@H]6[C@@H]5CCC5(C)C(C7=CC(=O)OC7)CCC65O)C4)OC3C)OC2C)CC(O)C1O (stereo partly drawn),0.56µM*,0.25µM*
O=c1c2ccccc2c(-c2cccs2)nn1CC(O)COCc1ccccc1Cl (stereo not drawn),6%,-7%

# Source: PubChem BioAssay (National Center for Advancing Translational Sciences (NCATS))
